M18AAP inhibitor: blocks P. falciparum M18 aspartyl aminopeptidase. hit rate 1.2% among 290,000. recombinant PfM18AAP, H-Glu-NHMec fluorogenic cleavage. inhibition, % at 7.35 µM. AID 1822;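 active = inhibition above the campaign mean inhibition over all tested compounds plus 3 SD, cut at about 28% in these data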
beta cell repl: inducers of beta-cell replication in MIN6 cells. MIN6 cells proliferation, ATPlite luminescence, 48 h; cells starved in 0.2% serum; 100% = growth in 10% serum. proliferation, % at 10 µM. hit rate 0.29% among 330,000;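 active = compounds whose signal lies at least 3.5 SD above the mean of all wells on their plate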
SMARCA2 activ: SMARCA2 function activation, primary screen; MG213 cells, MMTV-luciferase reporter, dexamethasone, overnight; activation, % at 9.1 µM; hit rate 1% among 370,000; in the data active = activation above about 7.8%
Granule exo inh: blocks lytic granule exocytosis; TALL-104 LAMP-1 surface exposure, flow cytometry; cells stimulated with thapsigargin and PMA; inhibition, % at 10 µM; hit rate 0.66% among 360,000; AID 651702;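 active = inhibition above about 55%, limit read from the data; inconclusive = no clear call, values can overlap the other calls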
JMJD2C inh: inhibitors of human GASC-1 (JMJD2C) demethylase; GST-JMJD2C(1-420) H3K9me3 demethylation, DELFIA europium; inhibition, % at 2.35 µM; hit rate 0.069% among 330,000; AID 2099;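 active = more than half of a compound's replicate wells show inhibition beyond 50%, single wells judged on their own value; inconclusive = some, but no more than half, of replicates pass 50% inhibition; inactive = no replicate passes 50% inhibition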;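 also: signal counts dimethyl H3K9 product captured on neutravidin plate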
Target sequence (Q9H3R0 1-420 limits assumed): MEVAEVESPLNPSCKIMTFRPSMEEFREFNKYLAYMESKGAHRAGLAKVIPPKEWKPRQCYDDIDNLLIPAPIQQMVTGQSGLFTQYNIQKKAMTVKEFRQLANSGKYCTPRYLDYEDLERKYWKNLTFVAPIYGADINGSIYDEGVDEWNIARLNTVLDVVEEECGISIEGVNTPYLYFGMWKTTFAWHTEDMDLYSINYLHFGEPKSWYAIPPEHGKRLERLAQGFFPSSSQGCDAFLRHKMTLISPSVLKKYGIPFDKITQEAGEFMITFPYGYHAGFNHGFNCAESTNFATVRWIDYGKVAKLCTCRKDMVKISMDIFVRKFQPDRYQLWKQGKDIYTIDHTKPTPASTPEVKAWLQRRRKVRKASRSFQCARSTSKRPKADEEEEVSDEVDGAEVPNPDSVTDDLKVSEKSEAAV
ALR H2O2 inh: human ALR oxidase inhibition via reduced H2O2; AID 485317; inhibition, % (test concentration not listed); hit rate 3.8% among 290,000; purified ALR, DTT oxidation, H2O2 HRP-luminol luminescence; P55789;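 active = mean replicate inhibition above about 79%, with every replicate also reaching it, limit read from the data; inconclusive = only one of the two criteria met; inactive = mean below limit and not every replicate reaching it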
Target sequence (P55789 whole entry, looked up): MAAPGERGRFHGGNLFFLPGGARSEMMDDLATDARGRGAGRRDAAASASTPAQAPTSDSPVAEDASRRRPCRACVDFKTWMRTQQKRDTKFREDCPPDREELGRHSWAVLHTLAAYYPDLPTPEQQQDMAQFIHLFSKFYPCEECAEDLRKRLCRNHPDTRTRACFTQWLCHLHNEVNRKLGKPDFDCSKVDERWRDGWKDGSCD
SMARCA2 act conf: SMARCA2 activation, confirmation screen; activation, % at 9.1 µM; shares compounds with SMARCA2 activ; AID 652260; hit rate 30% among 3,500; MG213 cells, MMTV-luciferase with dexamethasone, luminescence, overnight; MG213 cells expressing E1A, Rb sequestered; DMSO wells 0%, reference activator 100%;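 active = activation above its plate's cutoff, the mean activation of tested wells plus 3 SD, cut at about 7.9% in these data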
GAL4-VP16 Luc: counter-screen for SMARCA2 activators: GAL4-VP16 luciferase reporter activation; hit rate 41% among 3,500; HEK293 GAL4-VP16 pG5luc reporter, luciferase luminescence; scaled: DMSO wells 0%, SAHA wells 100%; shares compounds with SMARCA2 activ; activation, % at 9.1 µM;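 active = activation above the solvent-only control well mean plus 3 SD, averaged across control plates, cut at about 5.2% in these data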
Numbers stand for hits. Hits are enriched below; roughly 5.4% of the tested compounds scored in any of these assays.

Results for O=C(NC1CC1)c1scc2c1OCCO2 ?
M18AAP inhibitor: inactive; beta cell repl: inactive; SMARCA2 activ: 8.2; Granule exo inh: inactive; JMJD2C inh: inactive; ALR H2O2 inh: inactive; SMARCA2 act conf: inactive; GAL4-VP16 Luc: inactive

What do the screens show for `CC1Cc2ccccc2N1S(=O)(=O)c1cccc(C(=O)N2CCCCC2)c1` (stereo unspecified)?
beta cell repl: inactive; SMARCA2 activ: inactive; Granule exo inh: inactive

What do the screens show for `S=C(NCC1CCCO1)N1CCN(c2cccc(Cl)c2)CC1` (stereo unspecified)?
M18AAP inhibitor: inactive; beta cell repl: inactive; SMARCA2 activ: inactive; Granule exo inh: inactive; JMJD2C inh: inactive; ALR H2O2 inh: inactive

Results for COC(=O)c1ccc2nc(NC(=O)C3CC3)sc2c1 ?
M18AAP inhibitor: inactive; beta cell repl: inactive; SMARCA2 activ: 12; Granule exo inh: inactive; JMJD2C inh: inactive; ALR H2O2 inh: inactive; SMARCA2 act conf: 8.7; GAL4-VP16 Luc: 5.3

Results for Cc1ccc(NC(=O)Nc2ccc3c(c2)OCO3)c(OC(F)F)c1 ?
M18AAP inhibitor: inactive; beta cell repl: inactive; SMARCA2 activ: 8.5; Granule exo inh: inactive; JMJD2C inh: inactive; ALR H2O2 inh: inactive; SMARCA2 act conf: 9.0; GAL4-VP16 Luc: 9.4

What do the screens show for `Cc1ccccc1C(=O)NC1CCCCN(Cc2cccc(C(F)(F)F)c2)C1=O` (stereo unspecified)?
SMARCA2 activ: inactive

Results for Brc1cccc(C2Nc3cccc4cccc(c34)N2)c1 ?
M18AAP inhibitor: inactive; beta cell repl: inactive; SMARCA2 activ: inactive; Granule exo inh: inactive; JMJD2C inh: inactive; ALR H2O2 inh: inactive

How did Cc1oc(-c2ccccc2Cl)nc1CS(=O)CC(=O)NCc1cccs1 (stereo unspecified) do in these assays?
M18AAP inhibitor: inactive; beta cell repl: inactive; SMARCA2 activ: inactive; Granule exo inh: inactive; JMJD2C inh: inactive

Results for CC(C)C[C@@H]1COc2cc(Br)ccc2S(=O)(=O)N1Cc1cn(CC2CCCCC2)nn1 ?
SMARCA2 activ: inactive

Results for COc1cccc(N(CC(=O)N2CCN(C)CC2)S(=O)(=O)c2ccccc2)c1 ?
M18AAP inhibitor: inactive; beta cell repl: inactive; SMARCA2 activ: 8.6; Granule exo inh: inactive; JMJD2C inh: inactive; ALR H2O2 inh: inactive; SMARCA2 act conf: inactive; GAL4-VP16 Luc: inactive

Results for O=C(N/N=C/C(Br)=C/c1ccccc1)C1CC1 ?
M18AAP inhibitor: inactive; beta cell repl: inactive; SMARCA2 activ: 9.6; Granule exo inh: inactive; JMJD2C inh: inactive; ALR H2O2 inh: inactive; SMARCA2 act conf: 10.0; GAL4-VP16 Luc: 5.6

How did CCC(C)(C)C1CCC2(CC1)NC(=O)N(CC(=O)NCCc1c[nH]c3ccccc13)C2=O (stereo unspecified) do in these assays?
beta cell repl: inactive; SMARCA2 activ: 8.1; Granule exo inh: inactive; JMJD2C inh: inactive; ALR H2O2 inh: inactive; SMARCA2 act conf: inactive; GAL4-VP16 Luc: inactive

Results for COc1cc(/C=C2/SC(=S)N(CC(=O)NC(C)(C)C)C2=O)cc(OC)c1OC ?
M18AAP inhibitor: inactive; beta cell repl: inactive; SMARCA2 activ: 8.0; Granule exo inh: inactive; JMJD2C inh: inactive; ALR H2O2 inh: inactive; SMARCA2 act conf: inactive; GAL4-VP16 Luc: inactive

How did O=C(CSc1ccc2ccccc2n1)NCCCN1CCCC1=O do in these assays?
beta cell repl: inactive; SMARCA2 activ: inactive; Granule exo inh: inactive; JMJD2C inh: inactive; ALR H2O2 inh: inactive

What do the screens show for `O=C(N/N=C/C(Br)=C\c1ccccc1)c1ccco1`?
M18AAP inhibitor: inactive; beta cell repl: inactive; SMARCA2 activ: 9.4; Granule exo inh: inactive; JMJD2C inh: inactive; ALR H2O2 inh: inactive; SMARCA2 act conf: inactive; GAL4-VP16 Luc: 17.3

What do the screens show for `CC1=C(C(=O)N2CCOCC2)CC(CC(=O)NCCCN(C)C)C(=O)N1CCCN1CCCC1=O` (stereo unspecified)?
SMARCA2 activ: inactive; Granule exo inh: inactive

How did CCOc1cccc(/C=C2\NC(=S)N(c3ccccc3)C2=O)c1O do in these assays?
M18AAP inhibitor: inactive; beta cell repl: inactive; SMARCA2 activ: inactive; Granule exo inh: inactive; JMJD2C inh: inactive; ALR H2O2 inh: inconclusive

Results for COc1ccc(S[C@]2(C(=O)N3CCN(c4ncccn4)CC3)CC(=O)N(c3ccc4ccccc4c3)[C@@H]2c2ccc(OC)cc2)cc1 ?
SMARCA2 activ: inactive

What do the screens show for `O=C(OCCc1ccccn1)c1cccc([N+](=O)[O-])c1`?
SMARCA2 activ: 8.2; Granule exo inh: inactive; SMARCA2 act conf: inactive; GAL4-VP16 Luc: inactive

Results for CCOC(=O)COc1cccc2c(=O)n(CC(=O)N3CCCCC3)ccc12 ?
M18AAP inhibitor: inactive; beta cell repl: inactive; SMARCA2 activ: inactive; Granule exo inh: inactive; JMJD2C inh: inactive

What do the screens show for `CN1CCc2c(sc3c2C(=O)NC(c2cccs2)N3)C1` (stereo unspecified)?
M18AAP inhibitor: inactive; beta cell repl: inactive; SMARCA2 activ: 11; Granule exo inh: inactive; JMJD2C inh: inactive; ALR H2O2 inh: inactive; SMARCA2 act conf: inactive; GAL4-VP16 Luc: inactive

Results for CCSc1nnc(NC(=O)c2csc(C)c2)s1 ?
M18AAP inhibitor: inactive; beta cell repl: inactive; SMARCA2 activ: 8.1; Granule exo inh: inactive; JMJD2C inh: inactive; ALR H2O2 inh: inactive; SMARCA2 act conf: inactive; GAL4-VP16 Luc: 8.8

How did Cc1c(NC(=O)C2CCCN(S(=O)(=O)c3ccc(F)cc3)C2)c(=O)n(-c2ccccc2)n1C (stereo unspecified) do in these assays?
SMARCA2 activ: inactive

Results for C/C(N)=C(/C#N)C(=O)CSc1nnc(Nc2cccc(C)c2)s1 ?
M18AAP inhibitor: inactive; beta cell repl: inactive; SMARCA2 activ: 8.3; Granule exo inh: inactive; JMJD2C inh: inactive; SMARCA2 act conf: inactive; GAL4-VP16 Luc: 6.2

What do the screens show for `COc1ccc(NC(=O)c2ccc(COc3ccccc3OC)o2)cc1OC`?
M18AAP inhibitor: inactive; beta cell repl: inactive; SMARCA2 activ: inactive; Granule exo inh: inactive; JMJD2C inh: inactive; ALR H2O2 inh: inactive

How did CCOC(=O)N1CCN(C(=O)CSc2nnc(-c3ccc(C)c(C)c3)o2)CC1 do in these assays?
M18AAP inhibitor: inactive; beta cell repl: inactive; SMARCA2 activ: inactive; Granule exo inh: inactive; JMJD2C inh: inactive

Results for CN1CC=C(c2ccc(C(F)(F)F)cc2)N(c2ccccc2)C1=O ?
SMARCA2 activ: inactive

Results for CN(C)CCN(C(=O)/C=C/c1cccs1)c1nc2c(F)cc(F)cc2s1 ?
M18AAP inhibitor: inactive; beta cell repl: inactive; SMARCA2 activ: 23; Granule exo inh: 65; JMJD2C inh: inactive; SMARCA2 act conf: 23; GAL4-VP16 Luc: inactive

Screening data: PubChem, several laboratories
